Measured values reported in PubChem BioAssay (NCATS).
Results filed as inconclusive are left out. Entries that show only a call come without a potency. The source holds several records for some structures; these can differ, active in one and inactive in another. Active and inactive are the calls of the source. Unless noted, calls come from the whole dose curve; as a rule, active = well fitted curve in the direction sought with a large enough effect; inconclusive = small, poorly fitted or top-dose-only effect, or another doubt; inactive = no such curve, though single readings can be large; an effect the other way counts as inactive or inconclusive.

Experiments:
[1] = biological target: Beta-2 adrenergic receptor (Homo sapiens) (UniProt P07550); assay: qHTS validation assay of beta-arrestin-biased ligands of beta2-adrenergic receptor (AID 485366)
Beta-2 adrenergic receptor (Homo sapiens), sequence (P07550 whole entry, looked up): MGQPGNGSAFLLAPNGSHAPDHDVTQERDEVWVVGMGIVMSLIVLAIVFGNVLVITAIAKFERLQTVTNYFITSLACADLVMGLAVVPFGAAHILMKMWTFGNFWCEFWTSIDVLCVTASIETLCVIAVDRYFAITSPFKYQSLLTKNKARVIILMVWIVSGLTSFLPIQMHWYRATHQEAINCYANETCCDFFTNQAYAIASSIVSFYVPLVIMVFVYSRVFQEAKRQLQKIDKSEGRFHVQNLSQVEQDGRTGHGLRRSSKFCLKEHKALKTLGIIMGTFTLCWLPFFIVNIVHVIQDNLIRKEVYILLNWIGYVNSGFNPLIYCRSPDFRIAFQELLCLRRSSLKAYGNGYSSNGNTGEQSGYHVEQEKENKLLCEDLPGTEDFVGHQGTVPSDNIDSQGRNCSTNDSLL
How it was run: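 Agonism was measured as beta-arrestin recruitment to recombinant beta2-AR, releasing tTA to drive luciferase. Cells were exposed for 18 hr at 37 degrees C to a series up to 46 microM. %Activity from corrected luminescence gave concentration-response curves.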

[2] = biological target: Thioredoxin reductase 1, cytoplasmic (Rattus norvegicus) (UniProt O89049); assay: qHTS Assay for Inhibitors of Mammalian Selenoprotein Thioredoxin Reductase 1 (TrxR1) (AID 488773); details: Potency: inhibition; note: nearly all actives have a fitted effect of over 40% in size; note: potency is the fitted concentration of half-maximal effect
Thioredoxin reductase 1, cytoplasmic (Rattus norvegicus), sequence (O89049 whole entry, looked up): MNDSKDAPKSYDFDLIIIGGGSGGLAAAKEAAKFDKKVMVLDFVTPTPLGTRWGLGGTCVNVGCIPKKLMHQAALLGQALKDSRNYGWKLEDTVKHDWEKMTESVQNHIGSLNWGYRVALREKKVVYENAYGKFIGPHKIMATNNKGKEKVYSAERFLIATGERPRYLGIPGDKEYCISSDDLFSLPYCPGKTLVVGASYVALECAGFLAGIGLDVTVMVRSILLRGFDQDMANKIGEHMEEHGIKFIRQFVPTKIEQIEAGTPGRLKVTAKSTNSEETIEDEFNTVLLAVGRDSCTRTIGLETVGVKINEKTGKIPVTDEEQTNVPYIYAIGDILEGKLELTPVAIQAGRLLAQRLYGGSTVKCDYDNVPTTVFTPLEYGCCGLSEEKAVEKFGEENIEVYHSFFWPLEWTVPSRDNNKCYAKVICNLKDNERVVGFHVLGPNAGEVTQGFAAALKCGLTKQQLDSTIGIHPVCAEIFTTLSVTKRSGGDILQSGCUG
How it was run: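 Inhibition is scored from the loss of NADPH fluorescence between first and last reads of an 8-min kinetic run. Selenite (400 uM) was the substrate, added after 15 min compound preincubation at room temperature.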

[3] = biological target: M-phase phosphoprotein 8 (Homo sapiens) (UniProt Q99549); assay: qHTS Validation Assay for Inhibitors for MPP8 Chromodomain Interactions with Methylated Histone Tails (AID 488949); note: nearly all actives have a fitted effect of over 55% in size; note: potency is the fitted concentration of half-maximal effect
M-phase phosphoprotein 8 (Homo sapiens), sequence (Q99549 whole entry, looked up): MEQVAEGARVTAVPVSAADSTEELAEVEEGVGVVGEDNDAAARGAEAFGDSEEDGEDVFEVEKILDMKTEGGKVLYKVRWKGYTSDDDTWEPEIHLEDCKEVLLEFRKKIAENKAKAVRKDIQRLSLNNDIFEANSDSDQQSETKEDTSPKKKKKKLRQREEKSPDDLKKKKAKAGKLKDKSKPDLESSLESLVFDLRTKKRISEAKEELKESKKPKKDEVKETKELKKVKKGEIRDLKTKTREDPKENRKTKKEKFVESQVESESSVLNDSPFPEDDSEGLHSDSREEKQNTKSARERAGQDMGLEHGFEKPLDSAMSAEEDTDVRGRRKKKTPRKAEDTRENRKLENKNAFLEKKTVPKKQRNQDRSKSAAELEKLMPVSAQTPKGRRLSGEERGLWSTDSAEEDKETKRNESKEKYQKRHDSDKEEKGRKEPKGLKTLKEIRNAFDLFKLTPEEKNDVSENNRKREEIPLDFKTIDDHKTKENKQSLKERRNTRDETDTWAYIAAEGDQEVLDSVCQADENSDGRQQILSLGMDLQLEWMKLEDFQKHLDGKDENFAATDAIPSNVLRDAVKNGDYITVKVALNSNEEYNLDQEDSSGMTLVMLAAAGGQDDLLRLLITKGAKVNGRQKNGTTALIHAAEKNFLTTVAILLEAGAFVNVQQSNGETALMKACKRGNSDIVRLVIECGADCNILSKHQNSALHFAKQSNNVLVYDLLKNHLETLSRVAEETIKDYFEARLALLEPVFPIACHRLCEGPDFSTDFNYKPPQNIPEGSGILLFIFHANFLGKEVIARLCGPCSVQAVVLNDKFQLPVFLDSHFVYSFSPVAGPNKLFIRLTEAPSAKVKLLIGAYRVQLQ
How it was run: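 MPP8 (50 nM) was pre-bound to 50 nM biotinylated H3(1-18)K9me3 peptide in PBS pH 7.4 with 0.01% Tween-20. Compounds were then added for 30 min at room temperature, and complex disruption was read by AlphaScreen with streptavidin donor and nickel-chelate acceptor beads.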

[4] = biological target: Methanococcus maripaludis chaperonin (MmCpn) (UniProt Q6LX38); assay: High-Throughput Screening for Modulators of Cytosolic Chaperonin Activity: MmCpn Primary Screen (AID 488978);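 note: 50 nM MmCpn enzyme hydrolysing 30 µM ATP at 37 °C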
How it was run: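 MmCpn at 50 nM final was preincubated 5 min at RT with compound. ATP was then added at 30 uM final for 10 min at 37 C. ADP formed was detected by Transcreener HTRF (665/590 nm).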

[5] = biological target: Transient receptor potential cation channel subfamily V member 1 (Homo sapiens) (UniProt Q8NER1); assay: HTS Assay for Compounds that Act as Enhancers of the Vanilloid Receptor 1 (AID 488979)
Transient receptor potential cation channel subfamily V member 1 (Homo sapiens), sequence (Q8NER1 whole entry, looked up): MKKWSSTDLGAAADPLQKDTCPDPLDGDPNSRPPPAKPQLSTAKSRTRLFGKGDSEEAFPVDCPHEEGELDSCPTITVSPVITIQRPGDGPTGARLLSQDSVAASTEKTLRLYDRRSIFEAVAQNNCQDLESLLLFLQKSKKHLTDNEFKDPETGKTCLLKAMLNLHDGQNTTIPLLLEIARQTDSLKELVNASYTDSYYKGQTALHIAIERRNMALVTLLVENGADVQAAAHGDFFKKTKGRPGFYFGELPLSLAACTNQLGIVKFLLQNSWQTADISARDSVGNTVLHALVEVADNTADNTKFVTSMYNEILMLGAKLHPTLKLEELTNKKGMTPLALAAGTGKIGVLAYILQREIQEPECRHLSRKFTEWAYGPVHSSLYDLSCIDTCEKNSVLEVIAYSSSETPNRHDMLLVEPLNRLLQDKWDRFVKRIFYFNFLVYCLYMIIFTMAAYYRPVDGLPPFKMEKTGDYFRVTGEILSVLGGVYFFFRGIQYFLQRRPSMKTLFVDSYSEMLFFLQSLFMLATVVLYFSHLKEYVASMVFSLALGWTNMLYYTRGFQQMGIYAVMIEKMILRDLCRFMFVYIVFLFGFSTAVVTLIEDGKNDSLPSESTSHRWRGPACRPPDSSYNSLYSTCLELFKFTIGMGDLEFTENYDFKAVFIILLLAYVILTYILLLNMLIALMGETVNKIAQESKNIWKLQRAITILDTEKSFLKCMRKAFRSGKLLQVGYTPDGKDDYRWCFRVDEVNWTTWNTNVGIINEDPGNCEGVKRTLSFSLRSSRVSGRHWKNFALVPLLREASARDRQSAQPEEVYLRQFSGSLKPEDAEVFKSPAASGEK
How it was run: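 Calcium influx kinetics via Fluo-8 (480/520 nm) in TRPV1-expressing cells, 2000/well cultured overnight at 35.5C. Compound-alone read 3 min (agonist phase), followed by EC20 capsaicin challenge for 2 min (enhancer phase).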

[6] = biological target: Thyrotropin receptor (Homo sapiens) (UniProt P16473); assay: qHTS Assay for Antagonists of the Thyroid Stimulating Hormone Receptor (AID 488980); note: series mostly up to about 58 µM
Thyrotropin receptor (Homo sapiens), sequence (P16473 whole entry, looked up): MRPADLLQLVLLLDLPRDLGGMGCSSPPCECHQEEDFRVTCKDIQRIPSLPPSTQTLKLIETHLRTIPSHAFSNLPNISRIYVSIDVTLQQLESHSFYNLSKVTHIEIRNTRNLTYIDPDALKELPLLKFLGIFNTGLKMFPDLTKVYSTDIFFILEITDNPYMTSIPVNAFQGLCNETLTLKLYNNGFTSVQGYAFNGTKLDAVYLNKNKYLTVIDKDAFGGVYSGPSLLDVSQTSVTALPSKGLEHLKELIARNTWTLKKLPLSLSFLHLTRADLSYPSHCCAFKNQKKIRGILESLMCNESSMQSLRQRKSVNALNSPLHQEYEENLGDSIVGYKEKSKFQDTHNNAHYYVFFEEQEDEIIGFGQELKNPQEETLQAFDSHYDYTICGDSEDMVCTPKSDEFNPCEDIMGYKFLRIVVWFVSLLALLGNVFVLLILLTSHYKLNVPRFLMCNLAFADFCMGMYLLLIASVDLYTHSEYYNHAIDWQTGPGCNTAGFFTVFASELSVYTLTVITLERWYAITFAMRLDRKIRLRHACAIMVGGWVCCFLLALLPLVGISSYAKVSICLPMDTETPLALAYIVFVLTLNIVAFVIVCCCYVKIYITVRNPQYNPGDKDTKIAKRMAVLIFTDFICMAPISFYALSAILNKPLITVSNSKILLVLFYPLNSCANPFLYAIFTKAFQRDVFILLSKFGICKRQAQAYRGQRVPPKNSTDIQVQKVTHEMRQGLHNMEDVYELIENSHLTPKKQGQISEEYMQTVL
How it was run: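 TSHR-transfected HEK293 cells (2000/well) in HEPES-buffered HBSS with 70 uM RO 20-1724 were stimulated with 4 nM TSH (EC80, final) in the presence of compound. cAMP was measured by HTRF competition after lysis and 30 min at RT.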

[7] = biological target: D(1A) dopamine receptor (Homo sapiens) (UniProt P21728); assay: HTS Assay for Allosteric Agonists of the Human D1 Dopamine Receptor: Primary Screen for Agonists (AID 488981)
D(1A) dopamine receptor (Homo sapiens), sequence (P21728 whole entry, looked up): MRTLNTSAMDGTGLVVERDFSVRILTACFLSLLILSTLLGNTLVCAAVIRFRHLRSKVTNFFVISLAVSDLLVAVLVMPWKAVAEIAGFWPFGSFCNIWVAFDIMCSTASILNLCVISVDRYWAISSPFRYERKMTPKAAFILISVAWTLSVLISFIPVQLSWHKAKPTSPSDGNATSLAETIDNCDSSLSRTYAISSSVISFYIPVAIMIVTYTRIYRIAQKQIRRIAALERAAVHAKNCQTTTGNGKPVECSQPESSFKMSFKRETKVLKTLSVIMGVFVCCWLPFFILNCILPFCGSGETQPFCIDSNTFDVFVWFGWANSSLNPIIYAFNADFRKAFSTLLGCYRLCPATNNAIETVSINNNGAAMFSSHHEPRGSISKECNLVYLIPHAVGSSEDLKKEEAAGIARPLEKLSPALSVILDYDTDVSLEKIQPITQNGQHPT
How it was run: (§1)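 Calcium flux in an inducible, force-coupled HEK293 Trex D1 line (overnight at 30 C): agonist mode is the 180 s kinetic read after compound; potentiator mode is the following 180 s read after dopamine at EC20.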

[8] = biological target: D(1A) dopamine receptor (Homo sapiens) (UniProt P21728); assay: HTS Assay for Allosteric Agonists of the Human D1 Dopamine Receptor: Primary Screen for Potentiators (AID 488982)
How it was run: as §1

[9] = biological target: D(1A) dopamine receptor (Homo sapiens) (UniProt P21728); assay: HTS Assay for Allosteric Agonists of the Human D1 Dopamine Receptor: Primary Screen for Antagonists (AID 488983);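 note: calcium flux response to an EC80 dopamine challenge measured with no-wash dye; nearly all actives have a fitted effect of over 65% in size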
How it was run: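 Kinetic fluorescence at 1 cycle/sec tracked intracellular calcium in force-coupled, tetracycline-inducible HEK293 T-REx D1 cells. Loss of response to an EC80 dopamine dose, given 180 s after compound, marked antagonists.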

[10] = Validation screen for small molecules that induce genotoxicity in human embryonic kidney (HEK293T) cells expressing luciferase-tagged ELG1 (AID 493106)
How it was run: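 Cells were dispensed at 2,000 per well, then 23 nL compound or DMSO was pinned in. After 16 hr at 37 °C and 5% CO2, ONE-Glo reagent was added. Luciferase activity was measured following 30 min at room temperature.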

[11] = biological target: ATPase family AAA domain-containing protein 5 (Homo sapiens) (UniProt Q96QE3); assay: Validation screen for small molecules that inhibit ELG1-dependent DNA repair in human embryonic kidney (HEK293T) cells expressing luciferase-tagged ELG1 (AID 493107); note: nearly all actives have a fitted effect of over 70% in size; note: potency is the fitted concentration of half-maximal effect
How it was run: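 Cells are dispensed in 1536-well format, then 5-fluorouridine and compound are pinned in. After a 16 hr incubation at 37 °C and 5% CO2, ONE-Glo is added and luciferase measured on a CCD imager.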

[12] = biological target: Thioredoxin reductase 1, cytoplasmic (Rattus norvegicus) (UniProt O89049); assay: qHTS Assay for Substrates of Mammalian Selenoprotein Thioredoxin Reductase 1 (TrxR1) (AID 488772);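 note: series mostly up to about 57 µM; a drop in NADPH fluorescence below the no-compound background marks a TrxR1 substrate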
How it was run: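 In this dual-purpose format, potential substrates are identified from the first fluorescence read after selenite addition, not from the 8-minute delta. Rat enzyme is preincubated with NADPH and then with compound at ~22 deg C.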

[13] = biological target: Chromobox protein homolog 1 (Homo sapiens) (UniProt P83916); assay: qHTS Validation Assay for Inhibitors of HP1-beta Chromodomain Interactions with Methylated Histone Tails (AID 488953); note: nearly all actives have a fitted effect of over 50% in size; note: potency is the fitted concentration of half-maximal effect
Chromobox protein homolog 1 (Homo sapiens), sequence (P83916 whole entry, looked up): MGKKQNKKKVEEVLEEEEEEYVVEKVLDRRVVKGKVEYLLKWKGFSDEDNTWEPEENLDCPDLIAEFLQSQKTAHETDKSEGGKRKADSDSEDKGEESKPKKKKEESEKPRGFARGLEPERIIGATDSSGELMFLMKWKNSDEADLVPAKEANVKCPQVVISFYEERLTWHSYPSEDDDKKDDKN
How it was run: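 Disruption of preformed HP1-beta:H3K9me3 peptide complexes (both 50 nM, PBS pH 7.4 with 0.01% Tween-20) is measured by AlphaScreen after 30 min compound exposure at room temperature, using streptavidin donor and nickel chelate acceptor beads at 10 ug/mL final.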

[14] = biological target: ATP-dependent 6-phosphofructokinase (Trypanosoma brucei brucei) (UniProt O15648); assay: qHTS Validation Assay to Find Inhibitors of T. brucei phosphofructokinase (AID 485368)
ATP-dependent 6-phosphofructokinase (Trypanosoma brucei brucei), sequence (O15648 whole entry, looked up): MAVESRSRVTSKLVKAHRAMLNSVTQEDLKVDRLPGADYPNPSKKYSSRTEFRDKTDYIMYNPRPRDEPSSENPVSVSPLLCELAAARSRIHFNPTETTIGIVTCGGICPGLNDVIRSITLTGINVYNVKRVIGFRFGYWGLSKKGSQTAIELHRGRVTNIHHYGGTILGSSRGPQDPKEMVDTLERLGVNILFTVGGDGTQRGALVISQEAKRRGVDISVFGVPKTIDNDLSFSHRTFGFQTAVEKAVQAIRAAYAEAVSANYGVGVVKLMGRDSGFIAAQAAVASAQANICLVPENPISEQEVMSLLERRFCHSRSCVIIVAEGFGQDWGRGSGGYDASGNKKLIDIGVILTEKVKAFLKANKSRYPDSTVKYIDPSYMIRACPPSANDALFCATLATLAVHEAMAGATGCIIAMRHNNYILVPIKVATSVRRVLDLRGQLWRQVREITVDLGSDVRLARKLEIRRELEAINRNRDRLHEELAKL
How it was run: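 ADP-Glo luminescence, two-step: residual ATP depleted, then ADP converted to ATP for luciferase. Enzyme 1.25 nM, F6P 0.5 mM, ATP 0.1 mM, pH 8.0 TEA buffer, 45 min RT. Curves fitted and classed by quality and efficacy.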

[15] = Quantitative high throughput screen for delayed death inhibitors of the malarial parasite plastid, 96 hour incubation (AID 488745);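 note: luciferase-expressing P. falciparum in erythrocytes at 2% hematocrit and 0.1% parasitemia; series mostly up to about 29 µM; nearly all actives have a fitted effect of over 70% in size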
How it was run: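 Readout is firefly luciferase luminescence from an integrated reporter in P. falciparum; lower signal marks inhibited growth. Cultures at 2% hematocrit and 0.1% parasitemia were treated with compound across two generations (96 h, 37 C, 5% CO2).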

[16] = Quantitative high throughput screen for delayed death inhibitors of the malarial parasite plastid, 48 hour incubation (AID 488752); note: nearly all actives have a fitted effect of over 65% in size
How it was run: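 First, compound was pinned into RPMI 1640 medium containing 0.5% Albumax. Next, reporter-parasite-infected erythrocytes were added to 2% hematocrit and 0.1% parasitemia. After 48 h at 37 C under 5% CO2, luciferase detection reagent was added and luminescence read.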

[17] = biological target: Flap endonuclease 1 (Homo sapiens) (UniProt P39748); assay: qHTS Validation Assay for the Inhibitors of Human Flap endonuclease 1 (FEN1) (AID 488816)
How it was run: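 qHTS format: compounds and 10 nM FEN1 incubated 15 min at room temperature before adding 50 nM substrate. Cleavage followed by reads at 0 and 15 min; normalized data fitted to a four-parameter Hill curve.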

[18] = biological target: Thyrotropin-releasing hormone receptor (Homo sapiens) (UniProt P34981); assay: qHTS for Small Molecule Agonists and Allosteric Enhancers of Human TRH Receptor: Validation Screen for Agonists (AID 493127;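 active = calcium activation more than 3 SD above the typical response in the agonist read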;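 note: intracellular calcium rise by fluo-8 fluorescence before TRH EC20 addition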); details: TRH receptor agonist cell assay; at 2 µM; stronger effect = higher value
Thyrotropin-releasing hormone receptor (Homo sapiens), sequence (P34981 whole entry, looked up): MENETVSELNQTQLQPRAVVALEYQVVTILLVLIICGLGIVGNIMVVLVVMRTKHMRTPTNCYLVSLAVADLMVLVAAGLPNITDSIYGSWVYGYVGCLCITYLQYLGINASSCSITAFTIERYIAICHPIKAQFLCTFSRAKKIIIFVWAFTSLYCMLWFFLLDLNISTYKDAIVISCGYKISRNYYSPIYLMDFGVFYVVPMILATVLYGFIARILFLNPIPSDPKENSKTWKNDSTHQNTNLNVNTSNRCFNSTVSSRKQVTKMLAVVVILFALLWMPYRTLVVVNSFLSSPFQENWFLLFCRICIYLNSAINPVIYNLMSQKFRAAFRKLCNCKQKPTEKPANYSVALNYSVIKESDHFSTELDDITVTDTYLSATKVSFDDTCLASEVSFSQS
How it was run: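 Compounds are added by online pintool to dye-loaded TRHR cells while fluorescence is recorded every second. A rise in calcium signal during the agonist read marks activation; a later 10 nM TRH addition (EC20) serves the separate enhancer mode.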

[19] = biological target: ATP-dependent 6-phosphofructokinase (Trypanosoma brucei brucei) (UniProt O15648); assay: qHTS Assay to Find Inhibitors of T. brucei phosphofructokinase: hit validation (AID 492961);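 note: luminescence reports ADP formed as PFK phosphorylates fructose-6-phosphate with ATP; series mostly up to about 51 µM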
How it was run: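 Measures ADP output of PFK (1.25 nM) at 0.1 mM ATP, 0.5 mM F6P, pH 8.0 TEA buffer with 5 mM MgCl2. No-enzyme wells define full inhibition; uninhibited enzyme wells define zero.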

| Compound | outcome [1] | Potency [2] | Potency [3] | outcome [4] | outcome [5] | outcome [6] | Potency [7] | Potency [8] | Potency [9] | Potency [10] | Potency [11] | outcome [12] | Potency [13] | Potency [14] | Potency [15] | Potency [16] | Potency [17] | activation [18] | outcome [19] |
| --- | --- | --- | --- | --- | --- | --- | --- | --- | --- | --- | --- | --- | --- | --- | --- | --- | --- | --- | --- |
| CCCCCC[C@@H]([C@@H](C)O)n1cnc2c(N)ncnc21 | inactive | inactive | inactive | inactive | inactive | inactive | inactive | inactive | inactive | inactive | inactive | – | – | – | – | – | – | – | – |
| C[C@](Cc1ccc(O)c(O)c1)(NN)C(=O)O | inactive | 8.44 µM (active) | inactive | inactive | – | – | – | – | inactive | inactive | inactive | inactive | inactive | – | – | – | – | – | – |
| CCCCCCCCCCCCCCSCC(=O)O | – | inactive | 31.6 µM (active) and inactive | inactive | inactive | inactive | inactive | inactive | inactive | inactive | inactive | inactive | 50.1 µM (active) | inactive | inactive | inactive | inactive | 0.688% (inactive) | – |
| O=C1NC(=O)c2cc(Nc3ccccc3)c(Nc3ccccc3)cc21 | inactive | inactive | 31.6 µM (active) | inactive | inactive | inactive | inactive | inactive | inactive | inactive | 13 µM (active) | inactive | – | – | – | – | inactive | 6% (inactive) | – |
| Brc1c(Br)c(Br)c2[nH]cnc2c1Br | inactive | inactive | inactive | inactive | – | – | inactive | – | inactive | inactive | 4.61 µM (active) | inactive | inactive | – | – | – | inactive | – | – |
| Oc1ccc(/C=C/c2ccc(/C=C/c3ccc(O)cc3)c(Br)c2)cc1 | inactive | – | inactive | inactive | – | – | inactive | inactive | inactive | inactive | – | inactive | – | – | – | – | inactive | – | – |
| CC(O)C(O)[C@H]1CNc2nc(N)[nH]c(=O)c2N1 (some centres undefined) | inactive | inactive | inactive | inactive | – | – | inactive | inactive | inactive | inactive | inactive | inactive | – | – | – | – | inactive | – | inactive |
| CCCCCCC(=O)OC1CC(C)(C)NC(C)(C)C1 | inactive | inactive | – | inactive | – | – | inactive | inactive | inactive | inactive | – | inactive | inactive | – | – | – | inactive | – | – |
| S=C(S)N1CCCC1 | inactive | inactive | – | inactive | inactive | inactive | inactive | inactive | inactive | – | – | inactive | – | – | – | – | inactive | – | – |
| N#CC(C#N)=C(N)/C(C#N)=C/c1ccc(O)cc1 | – | – | inactive | inactive | – | inactive | inactive | inactive | inactive | inactive | – | inactive | – | – | inactive | inactive | inactive | 0.25% (inactive) | – |
| Cn1cc(C(F)(F)F)nc1-c1ccc(OCC(O)CNCCOc2ccc(O)c(C(N)=O)c2)cc1 (centres undefined) | – | inactive | inactive | inactive | inactive | inactive | inactive | inactive | inactive | inactive | inactive | inactive | inactive | – | – | – | inactive | – | – |
| O=c1[nH]ccc2c(O)cccc12 | – | inactive | inactive | inactive | inactive | inactive | inactive | inactive | inactive | inactive | inactive | – | inactive | – | inactive | inactive | inactive | 1.12% (inactive) | – |
| O=[N+]([O-])c1cccc2c(Br)[nH]nc12 | – | inactive | inactive | inactive | inactive | inactive | – | inactive | inactive | inactive | inactive | inactive | inactive | – | inactive | inactive | inactive | -3.31% (inactive) | – |
| CCCCOc1cc(CC2CNC(=O)N2)ccc1OC (centres undefined) | – | inactive | inactive | inactive | inactive | inactive | inactive | inactive | inactive | inactive | inactive | inactive | inactive | inactive | – | inactive | inactive | 0.75% (inactive) | – |
| O=c1onc2cnc3ccccc3n12 | – | inactive | inactive | inactive | inactive | inactive | inactive | inactive | inactive | inactive | inactive | – | – | – | inactive | inactive | inactive | 0.875% (inactive) | – |
| O=C(O)[C@H]1NCCC[C@H]1C(=O)O | – | inactive | inactive | inactive | inactive | inactive | inactive | inactive | inactive | inactive | inactive | inactive | inactive | – | inactive | inactive | inactive | -0.188% (inactive) | – |
